Bioassay records deposited in PubChem BioAssay by University of Kansas High Throughput Screening Laboratory.
Pf apPOL block: Pf-apPOL DNA polymerase inhibition. AID 1794808. inhibition, % at 10 µM. 0.25% of 210,000 active. Recombinant Pf-apPOL, molecular beacon fluorescence, 1.5 h
mHTT-CaM PPI inh: inhibitors of human mutant huntingtin-calmodulin interaction. P42858. AlphaScreen His-mHTT/GST-CaM binding, luminescence. inhibition, % at 15 µM. 3.6% of 190,000 active. AID 1671202;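 further: 0% = both proteins with DMSO and 100% = one protein alone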
Starred values were filed as active, the others as inactive; / = not tested or not shown; ! = not confirmed by another sample. An excerpt weighted towards active compounds, which were near 3.6% of everything screened. No stated cut-off is given here; in the data, active means inhibition above about 50%; inactive means the rest.

SMILES	Pf apPOL block	mHTT-CaM PPI inh
O=C1NC(=O)C(=Cc2cn(CCOc3ccccc3)c3ccccc23)C(=O)N1	-52.4	33.0
O=C(NCc1ccco1)c1nnc2n(c1=O)CCN2c1ccc(F)cc1	-8.2	-9.7
O=C(Nc1ccccc1)c1cnc(-c2ccc(F)cc2)nc1-c1ccncc1	43.9	5.7
COc1ccccc1NC(=O)Nc1ccc2c(c1)N(S(=O)(=O)c1cccs1)CCC2	-3.6	18.0
Cc1cccc(NC(=O)N2CCCC2c2c(C)noc2C)c1 (stereo unspecified)	-4.8	6.5
Cc1cccc(C(C)C)c1N1C(=O)c2cccnc2C1=O	-61.5	7.0
COc1ccccc1NC1=CC(=NS(=O)(=O)c2ccc(C)cc2C)c2ccccc2C1=O	-5.5	92.0*
O=C1C(N2CCOCC2)=CC(=NS(=O)(=O)c2ccccc2)c2ccccc21	-6.1	72.0*
Cc1noc(C)c1S(=O)(=O)N1CCC(C(C)C(=O)NCc2ccc(N(C)C)cc2)CC1 (stereo unspecified)	2.8	2.8
CC1CCCN(C(=O)c2ccc(Cl)cc2[N+](=O)[O-])C1 (stereo unspecified)	80.4*	2.7
Cc1cccc(N2CCN(C(=O)c3ccc4c(=O)n5c(nc4c3)SCC5)CC2)c1C	-8.3	1.5
Cn1nc(C(=O)NCc2ccc(F)cc2)c2c1CCN(C(=O)c1ccccc1F)C2	-13.0	82.0*
CC(=O)Nc1cc(C(=O)N2CCN(c3cccc(C)c3C)CC2)c2ccc(C)nc2c1	-33.6	95.2*
CCOc1ccc(Nc2c([N+](=O)[O-])cc([N+](=O)[O-])c3cccnc23)cc1	-5.9	29.0
O=[N+]([O-])c1ccc(Cl)c(Nc2nc3nonc3nc2Nc2cc([N+](=O)[O-])ccc2Cl)c1	/	98.3*
CN1C2=NCCN2C(=O)c2cc(Cl)ccc21	-5.4	/
COc1ccccc1Oc1coc2cc(OC(=O)C(C)C)ccc2c1=O	-2.0	99.7*
O=C(Nc1cccc(F)c1)N1CCC2(CC1)Nc1ccccc1-n1cccc12	2.1	70.8*
COc1ccccc1CNc1ncnc2c1CCC2	-6.3	-2.7
O=C(CSc1nccc(-c2cccs2)n1)Nc1ccc(OC(F)(F)F)cc1	-1.2	/
O=[N+]([O-])c1cccc(C=Nc2ccc(I)cc2)c1O	-3.6	3.0
CCN(CC)c1ccc(Nc2nc(-c3c(C)nc4sccn34)cs2)cc1	0.1	92.8*
Cc1nc2sc(-c3ccon3)c(N)c2c(C)c1Cl	/	-4.2
CN(C)C(=O)NC(Nc1cccc([N+](=O)[O-])c1)C(Cl)(Cl)Cl (stereo unspecified)	-1.5	0.0
COc1cn(CC(=O)NC2CCCC2)c(CN2CCCCCC2)cc1=O	-2.7	-3.1
SMILES	Pf apPOL block	mHTT-CaM PPI inh
Cc1ccnc(NC(=O)CSc2nc(C)cc(C)n2)c1	-0.8	-2.0
CCOc1ccccc1C(=O)Nc1cc(F)c2nc(N3CCOCC3)ccc2c1	2.6	-6.3
CCNC(=O)C1CC(c2ccc(F)c(C)c2)CN(C(C)=O)C1 (stereo unspecified)	-4.5	-3.5
COc1cccc(NC(=S)NCCC2=CCCCC2)c1	-4.9	-3.7
O=C(C1CCN(c2ccc(Br)cc2)C1=O)N1CCCC1 (stereo unspecified)	-8.9	-0.7
CC(=O)Nc1ccc2oc(-c3ccc4nc(NC(C)=O)sc4c3)nc2c1	2.1	14.9
Cc1cccc(NC(c2cccnc2)c2ccc3ccc(C)nc3c2O)n1 (stereo unspecified)	-6.2	90.0*
COC(=O)/C=C/c1cc(F)ccc1S(=O)(=O)NC1CCCC1	-3.5	-2.3
Clc1ccc(-c2csc(Nc3ccccc3)n2)cc1	0.2	/
COc1cc(/C=C2/NC(=O)N(Cc3ccc(Cl)cc3)C2=O)cc(Br)c1OC	-0.2	-1.0
Fc1ccc(C2Nc3c(F)cccc3C3C=CCC32)cc1 (stereo unspecified)	-6.5	57.0*
CCCN1C/C(=C\c2ccc3c(c2)OCO3)C(=O)/C(=C/c2ccc3c(c2)OCO3)C1	0.6	63.0*
O=C(c1ccco1)N1CCCC2(CC(c3ccc(Cl)cc3)=CO2)C1 (stereo unspecified)	-6.4	-15.0
COc1cc(C(=O)N2C(=S)C(c3ccccc3)=NC23CCCCC3)cc(OC)c1OC	-3.3	4.5
CC(C)CC(C(=O)Nc1nc2ccccc2s1)N1C(=O)c2ccccc2C1=O (stereo unspecified)	25.6	99.0*
Cc1cc(C)c(S(=O)(=O)n2cnc3ccccc32)c(C)c1	-2.1	-4.0
CCc1ccccc1NC(=O)C1CC(=O)N(CCc2c[nH]c3ccc(F)cc23)C1 (stereo unspecified)	-2.7	6.1
COc1ccc2c(c1)CN(c1ccc(C)c(Cl)c1)CO2	-3.5	77.0*
COc1cc(C2C(C#N)=C(N)Oc3c2[nH]c(=O)[nH]c3=O)cc(OC)c1OC (stereo unspecified)	97.0*	-4.0
CCc1cc2c(=O)c(-c3ccc4c(c3)OCCCO4)coc2cc1OCC(=O)c1ccccc1	-0.9	-2.5
CC(C)N1CCC2(CC1)N=C(c1ccc3c(c1)OCO3)CC(c1ccccc1O)N2 (stereo unspecified)	9.3	8.4
COc1ccc(N=Cc2ccc(Br)c([N+](=O)[O-])c2)cc1OC	2.4	54.0*
CCOC(=O)N1CCN(C(=O)C2CCN(Cc3ccccc3OCC)CC2)CC1	-4.5	4.6
Cc1ccc(C)c(Cc2c(C)nc3c(C(=O)NC(C)C)cnn3c2C)c1	-9.3	79.0*
O=C1NC(=Nc2ccccc2)S/C1=C/c1ccc(O)c(O)c1	-13.4	43.0
SMILES	Pf apPOL block	mHTT-CaM PPI inh
CC(C)c1nc(N2CCCC2=O)sc1C(=O)N1CCN(c2ccccc2F)CC1	-3.0	55.0*
Cc1sc(NC(=O)c2ccco2)c(C(c2cccnc2)N2CCN(c3ccccc3)CC2)c1C (stereo unspecified)	11.8	18.0
Fc1ccc(C2=Nn3c(nnc3-c3cccc(Cl)c3)SC2)cc1	1.4	5.0
Cc1cccc(C2=NN(c3ccccc3)[C@H](CO)[C@H]2c2ccc(F)cc2)c1	-6.7	81.2*
CC1CCCC(NC(=O)C2CCN(c3nc4ccccc4[nH]3)CC2)C1C (stereo unspecified)	-5.5	-5.0
Cc1ccc(-c2nc(C(=O)N3CCCCC3)cs2)n1C	2.3	6.8
O=C(O)c1ccc(N=Cc2nc(-c3ccc([N+](=O)[O-])cc3)oc2O)cc1	-32.1	6.0
CCN(Cc1ccccc1)S(=O)(=O)c1ccc(F)c(C(=O)Nc2cc(C)ccc2OC)c1	30.8	-4.0
Cc1ccc(CC(=O)N2CCc3c(c(C(=O)NCc4ccc(Cl)cc4)nn3C)C2)cc1	-6.0	78.5*
O=C(c1cc(F)ccc1F)N1CCCC(c2ccnc(-c3ccccc3)n2)C1 (stereo unspecified)	-2.5	31.4
Cc1ccc(O)c(N=Cc2ccc(Br)c([N+](=O)[O-])c2)c1	-10.9	58.0*
CCOc1ccccc1NC(=O)c1c(NCc2ccccn2)sc2c1CCCC2	-26.7	30.0
COc1cc(CN2CC(C)OC(C)C2)cc([N+](=O)[O-])c1O (stereo unspecified)	-3.3	1.4
O=C1c2cccnc2C(=O)N1c1ccc(Oc2ccc(N3C(=O)c4cccnc4C3=O)cc2)cc1	-3.2	99.0*
